Measured values reported in PubChem BioAssay (Tox21).
Records with an inconclusive call do not appear. A number with no mark means an inactive call. Calls follow the shape of the dose curve; as a rule, active = well fitted cell-killing curve with a large enough effect in the repeat runs; inconclusive = weak or mixed curves; inactive = flat fitted curve, though single readings scatter. Positions of bridges follow the written chain, without caps; N, C: chain ends. Where a SMILES comes first, the peptide text is derived from it. Non-standard residues stand in square brackets, D forms with d. Residues, ends and D or L forms follow the SMILES beside them. hArg = N=C(N)NCCCC[C@H](N)C(=O)O; Mpa = O=C(O)CCS

experiment: qHTS RealTime-Glo MT Cell Viability Assay in HepG2 cells - 32 hour (AID 1224877); conditions: RealTime-Glo luminescence; series mostly up to 76.8 µM; activity change, negative = cytotoxic: at the top concentration; also: nearly all actives have a fitted effect of over 55% in size
Outline: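 HepG2 suspension premixed with RealTime-Glo reagents is plated at 600 cells per well and left 5 h at 37 C/5% CO2. Compounds in DMSO then go in, and bioluminescence reflecting viable cell number is recorded over 40 h.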
% is scaled to controls: 0 for no effect and ±100 for the full control effect.

Row | SMILES | activity change, negative = cytotoxic
1 | COc1ccc2c(c1)c1c3n2CCN(C)C3=NCC1 | 2.01% [at 35.3 µM]
2 | Cn1c(=O)c2[nH]c(Br)nc2n(C)c1=O | 4.75% [at 35.3 µM]
3 | CC(=O)C1C(=O)C=C(C)OC1=O (configuration not stated) | -2.99%
4 | CN(C)CCN(C)CCO | 0.825%
5 | CC(C)C1OCCN1CCOC(=O)NCCCCCCNC(=O)OCCN1CCOC1C(C)C (configuration not stated) | -2.34%
6 | CC(=O)O[C@H]1C[C@@H]2CC[C@@]1(C)C2(C)C | 0.923%
7 | CN1C[C@@H]2C[C@H]1CN2c1cc2c(cc1F)c(=O)c(C(=O)O)cn2C1CC1 | 4.04% [at 15.8 µM]
8 | CC1(C)CC(OC(=O)CCCCCCCCC(=O)OC2CC(C)(C)NC(C)(C)C2)CC(C)(C)N1 | 3.56% [at 15.8 µM]
9 | C=Cc1ccc(C(C)(C)C)cc1 | 2.48%
10 | CCOc1ccccc1OCC1CNCCO1 (configuration not stated) | 3.36% [at 35.3 µM]
11 | N[C@@H](Cc1ccc(O)cc1)C(=O)O | -0.0666% [at 6.97 µM]
12 | O=C(CCCCC(=O)Nc1c(I)cc(I)c(C(=O)O)c1I)Nc1c(I)cc(I)c(C(=O)O)c1I | -1.67% [at 35.3 µM]
13 | O=C1NC(c2ccccc2)(c2ccccc2)C(=O)N1COP(=O)(O)O | 0.661% [at 35.3 µM]
14 | OCCN1CCOCC1 | 0.444%
15 | CC(C)c1ccc(C=O)cc1 | 0.0576%
16 | COc1c2occc2c(OC)c2c(=O)cc(C)oc12 | -2.46% [at 35.3 µM]
17 | CCCCOCCOC(=O)COc1ccc(Cl)cc1Cl | 0.934%
18 | CCC(C(=O)OCCN1CCOC(c2ccccc2)C1C)c1ccccc1 (configuration not stated) | -9.3% [at 35.3 µM]
19 | C=C(C)[C@@H]1CC=C(C)CC1 | -1.45%

Row | SMILES | activity change, negative = cytotoxic
20 | CC(=O)CC(=O)Nc1ccc(C)cc1C | 0.664%
21 | c1ccc2cnccc2c1 | 1.38%
22 | CN(C)CCOC(=O)C(c1ccccc1)C1(O)CCCC1 (configuration not stated) | 0.728% [at 35.3 µM]
23 | NCc1ccc(S(N)(=O)=O)cc1 | 4.79% [at 35.3 µM]
24 | COc1cc(/C=C/C(N)=O)cc(OC)c1OC | 3.92% [at 35.3 µM]
25 | NC(=O)[C@@H]1CSSCCC(=O)N[C@@H](CCCCN=C(N)N)C(=O)NCC(=O)N[C@@H](CC(=O)O)C(=O)N[C@@H](Cc2c[nH]c3ccccc23)C(=O)N2CCC[C@H]2C(=O)N1 ([Mpa][hArg]GDWPC-NH2; disulfide 1-7) | 0.161% [at 35.3 µM]
26 | O=C1c2ccccc2C(=O)c2cc(Cl)ccc21 | -5.12% [at 6.97 µM]
27 | Fc1ccccc1 | 9.68%
28 | CC(C)(CO)C(O)C(=O)NCCCO (configuration not stated) | 0.352%
29 | CC(=O)c1cc(C)oc1C | 2.12%
30 | COc1cc(OC)nc(O[C@H](C(=O)O)C(OC)(c2ccccc2)c2ccccc2)n1 | 3.26% [at 35.3 µM]
31 | CCO | 2.78%
32 | C=C(C)c1cccc(C(C)(C)N=C=O)c1 | 0.139%
33 | C=CC/C=C/C | 0.0433%
34 | CCCCCCCCCOC(=O)CCCCC(=O)OCCCCCCC | -7.51%
35 | CC(=O)N[C@@H](CO)C(=O)N[C@@H](CC(=O)O)C(=O)N[C@@H](CCCCN)C(=O)N1CCC[C@H]1C(=O)O (Ac-SDKP-OH) | 2.04% [at 35.3 µM]
36 | CCC/C=C(\C=O)CC | 1.27%
37 | CC(C)OC(=O)CCC(=O)OC(C)C | -0.192%
